# In the library only some 1.5% were active in any assay of this set; here they are far more common.
# IDE act: boosts human insulin-degrading enzyme activity in HEK cells; P14735; FAbeta-B cleavage, fluorescence polarization; 0% vehicle, 100% cell-free pure enzyme wells; activation, % at 5.96 µM; actives 0.073% (n = 340,000);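 active = activation above the mean of all tested compounds plus 3 SD, set per screening campaign, cut at about 17% in these data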
# IDE inh: inhibits human insulin-degrading enzyme in HEK cells; actives 0.41% (n = 320,000); FAbetaB cleavage, fluorescence polarization; P14735; AID 434962; inhibition, % at 5.59 µM;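 active = percent inhibition above the average of all tested compounds plus 3 SD, set per screening campaign, cut at about 16% in these data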;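 note: IDE supplied by intact live HEK cells; FP after avidin binding of uncleaved biotin substrate so inhibition keeps polarization high; 0% = DMSO wells and 100% = 60 µM reference IDE inhibitor Ii1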
# cardiac RTF act: cardiac RTF calcium sensitization | P19429+P45379 | IANBD-labeled TnC RTF fluorescence at EC20 calcium; 0% EC20 calcium, 100% full calcium | activation, % at 7.2 µM | actives 0.24% (n = 340,000);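 active = activation above the mean over all tested compounds plus 3 SD, cut at about 30% in these data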;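 note: rise in fluorescence read as greater calcium sensitivity of cardiac thin filaments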
# CRFR2-BP ag: CRF-BP/CRF-R2 complex agonism; actives 0.46% (n = 350,000); activation, % at 13.2 µM; HEK293 CRF-R2/CRF-BP, calcium dye fluorescence (FLIPR); percent of saturating CRF peptide response;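 active = activation of at least 50%, plus an integration ratio under a set limit after plate pattern correction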;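 note: plate controls were neutral control wells without compound for no effect and CRF at EC100 for full effect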
# TPT1 inh: blocks Candida albicans tRNA 2'-phosphotransferase | actives 0.81% (n = 300,000) | recombinant caTPT1, FP RNA substrate dephosphorylation | inhibition, % at 5 µM | AID 1962;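 active = inhibition above the mean of all tested compounds plus 3 SD, set per screening campaign, cut at about 24% in these data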;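 note: plate controls were DMSO alone for no effect and ferristatin control at 100 nM for full effect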
# RTF Ca sens inh: cardiac RTF calcium desensitization | P19429+P45379 | IANBD-labeled cardiac RTF, Ca2+ fluorescence | inhibition, % at 7.15 µM | actives 0.12% (n = 340,000);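 active = inhibition above the mean inhibition of all tested compounds plus 3 SD, cut at about 17% in these data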;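 note: assay run at fixed EC70 calcium of 1.6 mM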
# TPT1 inh confirm: confirmation of Candida albicans TPT1 inhibitors. shares compounds with TPT1 inh. AID 2149. actives 74% (n = 2,400). inhibition, % at 5 µM. recombinant caTPT1, fluorescence polarization, RNase T1 coupled;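 active = inhibition above the primary screen limit, the mean inhibition of all tested compounds plus 3 SD, cut at about 25% in these data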
# RNase T1 counter: counter-screen for TPT1 inhibitors: inhibitors of Aspergillus oryzae RNase T1; shares compounds with TPT1 inh; RNase T1 cleavage, fluorescence polarization, 1536-well; inhibition, % at 5 µM; actives 83% (n = 2,400);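 active = inhibition above the solvent-only control well mean plus 3 SD, limit set per screening run, cut at about 23% in these data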;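 note: plate controls were DMSO wells with enzyme for no effect and wells without RNase T1 for full effect; inhibitors block cleavage so intact labeled substrate keeps polarization high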
# Target sequence (P00651 whole entry, looked up): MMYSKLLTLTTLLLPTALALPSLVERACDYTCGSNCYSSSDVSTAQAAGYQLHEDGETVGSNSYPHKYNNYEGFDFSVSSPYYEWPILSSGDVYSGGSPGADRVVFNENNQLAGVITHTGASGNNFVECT
# * marks the source's active call; other numbers are inactive results; / = not tested or not shown.
SMILES,IDE act,IDE inh,cardiac RTF act,CRFR2-BP ag,TPT1 inh,RTF Ca sens inh,TPT1 inh confirm,RNase T1 counter
CC(C(=O)Nc1cccnc1)c1ccc([N+](=O)[O-])cc1 (stereo not given),4.7,1.9,7.5,1.0,-2.8,-3.4,/,/
Cc1c(C(=O)N/N=C/c2ccc(O)c(Br)c2)sc(N)c1C#N,-1.2,10.3,-1.7,0.5,27.1*,-12.8,16.6,23.8*
Cc1c(C#N)c(O)[nH]c(=O)c1N=Nc1ccc(S(N)(=O)=O)cc1,3.4,4.3,2.6,0.3,24.5*,-10.8,13.7,26.3*
COc1ccc(C(=O)C2CCCN(C(=O)c3cccc(N4CCCC4=O)c3)C2)cc1OC (stereo not given),6.8,/,0.4,-0.8,/,6.9,/,/
Cc1c([C@@H]2C[C@H]3CN(Cc4cccc(Cl)c4)C(=O)[C@]34CCCN24)cnn1C,-0.4,4.6,9.0,3.1,31.6*,-11.9,33.9*,47.7*
Cc1ccc(-c2[nH][nH]c(=O)c(=O)c2N=Nc2ccccc2)cc1,1.2,10.2,3.4,-9.5,-3.7,1.1,/,/
N#CC1=C(N)Oc2cc(O)c(Cl)cc2C1c1ccccc1F (stereo not given),-31.0,34.3*,32.9*,191.9*,71.9*,-54.2,15.4,25.7*
C/C(CC(=O)Nc1ccc(N(C)C)cc1)=N\NC(=O)c1ccc(Cl)cc1,-3.8,2.2,-2.0,-1.8,0.9,-0.9,/,/
CCOC(=O)c1c(NC(=O)C2=COCCO2)sc2c1CCN(C(=O)OC)C2,3.9,-7.5,-3.7,-1.4,2.3,-24.8,/,/
CC1CCc2c(sc(Nc3nc4c(F)cccc4s3)c2C(N)=O)C1 (stereo not given),-4.5,13.2,7.9,12.7,47.6*,0.7,57.0*,68.7*
Cc1cc(=O)oc2cc(OCC(=O)NC3CC(C)(C)NC(C)(C)C3)c(Cl)cc12,8.3,-0.2,-5.4,0.6,0.8,-6.3,/,/
Cc1cc(=O)n2nc(N3CCCC3C(=O)Nc3cccc(Cl)c3C)sc2n1 (stereo not given),-7.0,2.4,3.1,-2.1,30.4*,-7.1,92.0*,103.1*
N#C/C(=C\c1ccc(OCc2ccccc2)cc1)C(=O)Nc1nc2c(s1)CCN(Cc1ccccc1)C2,2.7,8.4,0.3,30.1,5.3,9.5,/,/
Cc1ccc(S(=O)(=O)NCc2cccnc2)cc1C(=O)N1CCCC1,0.3,7.8,-0.2,0.1,-2.2,-4.1,/,/
CC(NC(=O)/C(C#N)=C1\N=C(NC(=O)c2ccco2)c2ccccc21)c1ccccc1 (stereo not given),/,9.3,/,0.2,47.3*,/,23.9,31.3*
Nc1ccc2nc(CCc3ccccc3)[nH]c2c1,-1.9,0.4,0.0,-0.3,2.4,-1.9,/,/
COc1cc(/C=C2\CC/C(=C\c3cc(OC)c(O)c(OC)c3)C2=O)cc(OC)c1O,-3.0,7.4,-1.5,5.4,91.0*,-8.4,95.0*,100.6*
CCn1c(COc2c(C)cccc2C)nnc1SCC(=O)N1CCN(c2ccccc2)CC1,-1.4,2.4,-0.6,-4.7,-1.0,-4.4,/,/
O=S(=O)(c1ccc(-c2ccon2)s1)N1CCN(c2ccncc2)CC1,/,8.4,/,0.4,44.2*,/,19.2,26.0*
Oc1[nH]c2ccccc2c1/C=N/c1nccs1,-3.3,1.8,-2.4,0.8,36.2*,-11.6,34.6*,44.8*
CC(=O)N1CC=C2C(C#N)=C(N)C(C#N)(C#N)[C@H](c3ccoc3)[C@H]2C1,-10.4,4.0,7.7,10.7,-6.6,-19.3,/,/
CC1=CC2=NC(=O)/C(=C\c3cc(C)n(-c4cccc(Cl)c4)c3C)C(=N)N2O1,3.2,-0.6,-6.4,-0.8,0.1,-11.3,/,/
COc1cc(/C=N/NC(=O)c2sc(N)c(C#N)c2C)ccc1O,4.4,7.8,3.6,0.7,54.2*,-2.9,2.3,9.7
Cc1ccc(NC(=O)/C(C#N)=C/c2cn(CC(=O)NCc3ccco3)c3ccccc23)cc1C,3.2,-0.4,6.3,7.0,28.9*,-14.6,66.9*,79.6*
CCO/C=C/C(O)(CNC(=O)c1ccc(C(C)(C)C)cc1)C(F)(F)F (stereo not given),-2.4,2.4,0.2,0.4,2.3,-1.2,/,/
SMILES,IDE act,IDE inh,cardiac RTF act,CRFR2-BP ag,TPT1 inh,RTF Ca sens inh,TPT1 inh confirm,RNase T1 counter
Cc1ccc(C2C(C#N)=C(N)Oc3c2sc2ccccc32)o1 (stereo not given),/,11.9,/,/,65.2*,/,86.0*,96.1*
Cc1ccc(C(=O)N/C(=C\c2ccc(-c3ccc([N+](=O)[O-])cc3)o2)C(=O)NC2CCS(=O)(=O)C2)cc1 (stereo not given),4.2,3.0,8.5,95.2*,46.9*,2.3,58.1*,70.8*
Cc1nc2ccc(Br)cc2c2c1CC(CO)O2 (stereo not given),-2.5,0.3,1.7,-1.2,-3.1,-4.6,/,/
O=C(Nc1ccccc1N1CCOCC1)c1cccc(Oc2ccccc2)c1,-2.0,3.2,-2.1,1.2,-2.2,-5.2,/,/
CCOC(=O)CSC1=NC(=O)/C(=C\c2ccc(Cl)cc2)S1,-5.1,8.4,8.3,5.5,30.0*,-5.7,52.3*,62.3*
CCOc1cccc(CN2CCC(Oc3ccc(C(=O)N4CCCC4)cc3)CC2)c1O,/,/,/,1.7,/,/,/,/
CN1C(=O)CC(c2cn(Cc3ccccc3)c3ccccc23)C1=O (stereo not given),4.7,1.5,-4.3,2.2,26.3*,-1.0,49.6*,60.8*
CC1(C)Cn2c(nc(=O)c3c2NCN(CCc2ccccc2)C3)S1,-3.0,6.1,2.5,/,-3.9,2.3,/,/
FC(F)c1nc2ccccc2[nH]1,2.1,1.7,-2.4,-1.3,0.9,-1.8,/,/
CC(=O)N1CC=C2C(C#N)=C(N)C(C#N)(C#N)C(CCc3ccccc3)C2C1 (stereo not given),-5.8,6.3,6.8,-0.9,3.5,-12.1,/,/
COc1cc(/C=C2/C(=N)N3C(=NC2=O)SN=C3S(C)(=O)=O)ccc1OC(=O)c1ccco1,-13.4,6.2,1.2,-0.5,25.1*,-10.3,31.6*,35.5*
COc1ccc(C)cc1NC(=O)CCS(=O)(=O)c1ccc2c(c1)oc(=O)n2C,3.6,2.9,-2.1,-1.0,0.8,2.7,/,/
N#Cc1ccsc1NC(=O)c1cccc(-n2cnnn2)c1,-3.6,-1.2,-2.2,3.5,47.7*,-8.8,51.4*,64.4*
CC(Oc1ccc2c3c(c(=O)oc2c1)CCC3)C(=O)NCc1cccnc1 (stereo not given),0.7,0.8,3.9,1.0,1.4,-4.2,/,/
O=[N+]([O-])c1ccc(/C=N/Nc2ccc3ccccc3c2)o1,-9.2,11.0,-1.4,3.3,32.3*,11.5,39.1*,46.7*

# Compound activity deposited in PubChem BioAssay by several laboratories.
